Source: PubChem (several laboratories)
Most compounds without a hit are left out; they make up all but 1.1% or so of the library.
Vc quorum ag = inducers of Vibrio cholerae quorum light production without autoinducers. V. cholerae BH1578 lux reporter, luminescence, 6 h. activation, % at 18.7 µM. 350,000 compounds, 0.16% hits. AID 588436; in the data active means activation mostly above about 9.7%, no sharp cut-off; inconclusive means no clear call, values can overlap the other calls; inactive means mostly below about 3.7%
CCHF vOTU inh-1 = CCHFV vOTU protease inhibition; Pep-AMC fluorescence; inhibition, % at 11.5 µM; 370,000 compounds, 0.55% hits; AID 651958
PrPC TRFRET = reduces human prion protein on the cell surface. P04156. cell surface PrPC, TR-FRET read-out. inhibition, % at 13.8 µM. 370,000 compounds, 0.43% hits. AID 720596; in the data active means inhibition above about 24%
Yp Topo-I inh = blocks Yersinia pestis topoisomerase I activity | Y. pestis Topo-I cleavage product accumulation, plate reader | activity, % at 10 µM | 360,000 compounds, 0.064% hits | AID 504884; in the data active means activity above about 50%, passing the limit was not always enough; inconclusive means no clear call, values can overlap the other calls
CCHF vOTU inh-2 = confirmation of CCHF virus vOTU protease inhibitors. shares compounds with CCHF vOTU inh-1. Recombinant CCHFV vOTU, Pep-AMC fluorescence. inhibition, % at 11.5 µM. 1,900 compounds, 17% hits
Each line names hits and unclear results; the compound was inactive in the other large screens (follow-up assays come after a bar, where shown). Unless noted, no stated cut-off is given here; in the data, active means inhibition above about 30%; inactive means the rest.

COc1cccc(-c2nc(NCc3cccnc3)c3ccccc3n2)c1O	none
Nc1n[nH]c2cccc(Cl)c12	none
CC(C)C(=O)NC(C)C(c1cccs1)N1CCN(C)CC1 (stereo not drawn)	none
O=c1c2ccccc2nc2n1C(CSc1ccccc1)CS2 (stereo not drawn)	none
CCOC(=O)/C(C#N)=C/c1ccc(N2CCN(C)CC2)cc1	none
CN(C)C(=O)COc1ccc2ccc(=O)oc2c1	none
Cn1c(SCC(=O)N2CCCC2=O)nc2ccccc2c1=O	none
CCOc1ccccc1CNC(=O)CCc1cn(C)c2ccccc12	none
Cc1c(C)n(Cc2ccc(-c3ccccc3C(=O)O)cc2)c2ccc(C(=O)N[C@@H](C)c3ccc([N+](=O)[O-])cc3)cc12	CCHF vOTU inh-1 42 (no result: Vc quorum ag, Yp Topo-I inh) | CCHF vOTU inh-2 inactive
CC(c1ccccc1)N1C(=O)c2cccnc2C1=O (stereo not drawn)	none
CN(C)S(=O)(=O)c1cccc(NC(=O)c2cncc(Br)c2)c1	none
COc1ccc(C[C@@H]2c3cc(O)c(OC)cc3CCN2C)cc1O	none
O=C(O)COc1ccccc1/C=N/Nc1ccc(S(=O)(=O)Nc2ccc(Cl)cc2)cc1[N+](=O)[O-]	CCHF vOTU inh-1 37 (no result: Vc quorum ag) | CCHF vOTU inh-2 inactive
NC1=C(Cl)C(=O)c2ccccc2C1=O	CCHF vOTU inh-1 81 | CCHF vOTU inh-2 81
CCCCCCCCN1C(=O)[C@@H](CC(=O)NCCC(C)C)C[C@@]2(C(=O)OC)C1=C[C@H](C(C)C)O[C@@H]2C1CC1	CCHF vOTU inh-1 35 (no result: Vc quorum ag, Yp Topo-I inh) | CCHF vOTU inh-2 inactive
CCCCCCCCN1CCS(=O)(=O)N(Cc2ccc(C)cc2)C(C(=O)OC)C1 (stereo not drawn)	CCHF vOTU inh-1 29.8 (no result: Vc quorum ag, Yp Topo-I inh) | CCHF vOTU inh-2 inactive
CC(Nc1cccc2ccccc12)C(=O)N/N=C/c1ccc([N+](=O)[O-])cc1 (stereo not drawn)	CCHF vOTU inh-1 104 | CCHF vOTU inh-2 inactive
O=C(Nc1ccc2c(c1)OCO2)Nc1ccc(F)cc1F	none
Cc1nc2ccccn2c(=O)c1NC(=O)c1cccc2ccccc12	none
CCOC(=O)C(C(=O)OCC)c1cc(Br)c2noc3c2c1C(=O)c1ccccc1-3	CCHF vOTU inh-1 35.3 | CCHF vOTU inh-2 inactive
Cc1ccc(S(=O)(=O)N(Cc2cc3cc4c(cc3[nH]c2=O)OCCO4)CC2CCCO2)cc1 (stereo not drawn)	CCHF vOTU inh-1 37.8 | CCHF vOTU inh-2 inactive
CC1=C(C(=O)N2CCOCC2)CC(CC(=O)NCCN2CCOCC2)C(=O)N1Cc1ccccc1 (stereo not drawn)	CCHF vOTU inh-1 30 | CCHF vOTU inh-2 inactive
Cc1ccc(NC(=O)CCCCCN2C(=O)[C@@H]3Cc4ccccc4CN3C2=O)c(Cl)c1	none
CCCCCCCCN1C(=O)[C@@H](CC(=O)NCc2cccs2)C[C@@]2(C(=O)OC)C1=C[C@H](C(C)C)O[C@@H]2C1CC1	CCHF vOTU inh-1 39 (no result: Vc quorum ag, Yp Topo-I inh) | CCHF vOTU inh-2 inactive
COc1ccc(-n2c3nc4ccccc4nc3c3c(=N)oc(C)nc32)cc1	CCHF vOTU inh-1 69 | CCHF vOTU inh-2 36
Cc1cc(C)c(S(=O)(=O)NCC(c2ccco2)N2CCc3ccccc3C2)c(C)c1 (stereo not drawn)	CCHF vOTU inh-1 30, Yp Topo-I inh inconclusive | CCHF vOTU inh-2 inactive
COc1cc2c(cc1O)[C@@H]1Cc3ccc(OC)c(O)c3CN1CC2	CCHF vOTU inh-1 105 | CCHF vOTU inh-2 93
Cc1cccc(NC(=O)NCc2ccc3c(c2)cc(C)n3C)c1	none
CCCCCCCCN1C(=O)[C@@H](CC(=O)N2CCOCC2)C[C@@]2(C(=O)OC)C1=C[C@H](C(C)(C)C)O[C@@H]2C	CCHF vOTU inh-1 31 (no result: Vc quorum ag, Yp Topo-I inh) | CCHF vOTU inh-2 inactive
COc1ccc(C(C)=O)cc1Cn1nnc(-c2ccccc2Br)n1	none
CCc1noc(C)c1C(=O)N1CCCC(CCC(=O)NCc2ccc(F)c(F)c2)C1 (stereo not drawn)	none
Oc1ccccc1/C=N/Nc1nn[nH]n1	none
CCOC(=O)c1cc2c(ccn2C)n1Cc1ccc(Cl)cc1	none
CCCCCCCCN1C(=O)[C@@H](CC(=O)N2CCC(c3ccccc3)CC2)C[C@@]2(C(=O)OC)C1=C[C@H](C(C)C)O[C@@H]2C1CC1	none (no result: Vc quorum ag, Yp Topo-I inh)
COC(=O)COc1ccc(S(=O)(=O)NC2CCCCCC2)cc1	CCHF vOTU inh-1 55 | CCHF vOTU inh-2 inactive
COc1ccc(C(=O)c2ccc(N3CCOCC3)c([N+](=O)[O-])c2)cc1	CCHF vOTU inh-1 30 | CCHF vOTU inh-2 inactive
Cc1ccc(NS(=O)(=O)c2cccc(C(=O)OCC(=O)NCc3ccco3)c2)cc1	none
CNc1oc(-c2ccccc2)nc1S(=O)(=O)c1ccc(C)cc1	CCHF vOTU inh-1 30.3 | CCHF vOTU inh-2 inactive
CCCOc1ccc(C(=O)Nc2ccc(S(=O)(=O)N3CCN(C)CC3)cc2)cc1	none
COc1ccc2ccc3c(c2c1)N=C[C@]1(O3)N(C)c2ccccc2C1(C)C	CCHF vOTU inh-1 46 | CCHF vOTU inh-2 inactive
O=C1C=C(Nc2ccccc2C(=O)O)c2ccccc2C1=O	CCHF vOTU inh-1 72 | CCHF vOTU inh-2 95
CCCCn1c(N)c(N(CC(C)C)C(=O)CSCC(=O)Nc2cccc(C)c2)c(=O)[nH]c1=O	CCHF vOTU inh-1 34 | CCHF vOTU inh-2 inactive
COc1ccccc1NS(=O)(=O)c1ccc(N/N=C/c2ccccc2OCC(=O)O)c([N+](=O)[O-])c1	CCHF vOTU inh-1 30 | CCHF vOTU inh-2 inactive
Cc1ccc(S(=O)(=O)/N=C2\C=C(Nc3ccc(O)cc3)C(=O)c3ccccc32)cc1	none (no result: CCHF vOTU inh-1, PrPC TRFRET)
CCCCn1c(NS(=O)(=O)c2ccccc2)c(C(=O)OCC)c2nc3ccccc3nc21	CCHF vOTU inh-1 35 | CCHF vOTU inh-2 74
CCCCn1c(NS(=O)(=O)c2ccc(C)cc2)c(S(=O)(=O)c2ccccc2)c2nc3ccccc3nc21	CCHF vOTU inh-1 90 | CCHF vOTU inh-2 inactive
O=C(c1ccco1)N1CCN(C(=O)C2CCCO2)CC1 (stereo not drawn)	none
O=C(Nc1cccc2ccccc12)c1ccc([N+](=O)[O-])cc1	none
CCCCN1C(=O)C(CC(=O)NC2CCCC2)CC(C(=O)N(CC)CC)=C1C (stereo not drawn)	none
CCCCNC1=CC(=O)C(=O)c2ccccc21	CCHF vOTU inh-1 35 | CCHF vOTU inh-2 68
O=C(NN=C1C2CC3CC(C2)CC1C3)c1ccncc1	none (no result: Vc quorum ag)
COCCn1nnnc1C(c1ccccn1)N1CCN(c2cc(Cl)ccc2C)CC1 (stereo not drawn)	none
Cc1cc(C(=O)NN=Cc2ccc(OC(=O)c3ccco3)cc2)c(C)o1	none
Cc1ccc2nc(C(C)(C)C)c(Cc3ccccc3C(F)(F)F)n2c1	CCHF vOTU inh-1 30.0 (no result: Vc quorum ag, Yp Topo-I inh) | CCHF vOTU inh-2 inactive
O=C1C(Cl)=C(N2CCC(C(=O)O)CC2)C(=O)c2ccccc21	none (no result: CCHF vOTU inh-1, PrPC TRFRET)
COc1cc(O)c(NC(C)=O)c2nonc12	CCHF vOTU inh-1 40 | CCHF vOTU inh-2 inactive
CCCCOc1ccc(Nc2cc(Cl)ccc2C(=O)O)cn1	CCHF vOTU inh-1 37 | CCHF vOTU inh-2 inactive
